# ATXN2 expr inh – Primary qHTS for Inhibitors of ATXN expression; Potency, µM (doses to about 57 µM), without a hit: at the highest dose activity change, negative = inhibition, hits mostly inhibitors; AID 1745845, 2022; HEK-293 ATXN2-luciferase reporter, luminescence, 24 h; hit rate 0.72% among 360,000; note: % is set by controls: 0 for no effect and ±100 for the full control effect; nearly all actives have a fitted effect of over 55% in size
#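 ATXN2-luciferase reporter cells (luciferase flanked by upstream and downstream ATXN2 gene portions) were treated 24 h at 37 °C with compounds at up to 57 uM. SteadyGlo luminescence gave expression; GF-AFC fluorescence gave viability.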
# TGFb SMAD3 inh – qHTS for Inhibitors of TGF-b. HepG2 CAGA-GFP TGF-b/SMAD3 reporter, GFP fluorescence, 18 h; TGF-beta stimulated, 500 pg/mL final. Potency, µM (top dose mostly 46.1 µM), inactives show at the top dose activity, negative = inhibition, usual class: inhibitors. hit rate 1.2% among 410,000; note: % is set by controls: 0 for no effect and ±100 for the full control effect; nearly all actives have a fitted effect of over 65% in size
#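 HEPG2 CAGA-GFP cells (1000/well, DMEM with 1% FBS) were pre-incubated 2 h at 37 degrees C, given compound by pin tool, then stimulated with TGF-beta at 500 pg/mL final for 18 h before per-cell GFP fluorescence imaging.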
# Gal4-VP16 FLuc – VP16 counterscreen qHTS for inhibitors of ROR gamma transcriptional activity; Drosophila S2 Gal4-VP16 UAS-luciferase, luminescence, 20 h; Potency, µM (series often up to 53.6 µM), inactives show at the top dose activity, negative = inhibition, hits mostly inhibitors; hit rate 3.5% among 310,000;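 note: Gal4-VP16 expression switched on by copper sulfate through the metallothionein promoter; % is set by controls: 0 for no effect and ±100 for the full control effect; nearly all actives have a fitted effect of over 50% in size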
# RORgamma inh – qHTS for inhibitors of ROR gamma transcriptional activity; Nuclear receptor ROR-gamma (Mus musculus), P51450; Drosophila S2 Gal4-RORgamma UAS-luciferase reporter, 20 h; Potency, µM (highest dose often 53.6 µM), inactives show at the top dose activity change, negative = inhibition, hits mostly inhibitors; hit rate 5.4% among 310,000; note: % is set by controls: 0 for no effect and ±100 for the full control effect; nearly all actives have a fitted effect of over 60% in size
# Target sequence (P51450 whole entry, looked up, the tested form may be a part): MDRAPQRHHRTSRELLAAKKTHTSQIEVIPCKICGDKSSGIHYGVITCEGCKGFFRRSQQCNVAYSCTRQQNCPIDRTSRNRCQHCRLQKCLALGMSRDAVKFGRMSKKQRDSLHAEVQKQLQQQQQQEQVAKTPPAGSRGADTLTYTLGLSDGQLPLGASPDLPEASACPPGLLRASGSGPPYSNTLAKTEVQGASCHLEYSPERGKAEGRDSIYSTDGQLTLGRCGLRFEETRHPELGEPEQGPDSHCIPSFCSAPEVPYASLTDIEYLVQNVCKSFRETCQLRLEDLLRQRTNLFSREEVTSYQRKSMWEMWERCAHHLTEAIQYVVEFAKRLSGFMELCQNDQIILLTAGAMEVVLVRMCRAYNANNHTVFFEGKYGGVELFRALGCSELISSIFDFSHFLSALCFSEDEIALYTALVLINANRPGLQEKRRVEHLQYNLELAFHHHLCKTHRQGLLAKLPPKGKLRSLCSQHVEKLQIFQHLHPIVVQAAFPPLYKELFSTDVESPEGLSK
#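 Read-out: Photinus luciferase luminescence; inhibitors lower reporter signal. Insect Schneider cells with Gal4-ROR gamma fusion under metallothionein promoter, UAS reporter; 700 uM final copper sulfate induction, 20 hr, ambient temperature.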
# HepG2 viability – qHTS for Inhibitors of TGF-b: Cytotox Counterscreen; Potency, µM (series often up to 46.1 µM), for the others: top-dose activity change, negative = cytotoxicity, usual class: cytotoxic; hit rate 0.76% among 410,000; HepG2 CAGA-GFP viability, ATP luminescence, 18 h
#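 HepG2 CAGA-GFP cells (1000/well, DMEM with 1% FBS) received compound, then TGF-beta at 500 pg/mL final, and were incubated 18 hours at 37 degrees C. Viability was read by CellTiter-Glo luminescence. Media-only wells were set as complete cell-killing and DMSO as no toxicity.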
# ATXN viability – Viability Counterscreen for Primary qHTS for Inhibitors of ATXN expression; S2 cells (HEK-293 line with an ATXN2-luciferase reporter) viability, CellTiter-Fluor protease fluorescence, 24 h; Potency, µM (series often up to 56.7 µM), hits mostly cytotoxic; hit rate 0.49% among 400,000; note: nearly all actives have a fitted effect of over 40% in size
# * = called active by the depositor; i = inactive; ? = inconclusive; / = not tested or not shown; [ ] = dose if it differs, or a comment. Compounds with a hit are over-represented: about 6.3% of the library has one in this group of screens. Calls come from the whole dose curve; as a rule, active = well fitted curve in the direction sought with a large enough effect; inconclusive = small, poorly fitted or top-dose-only effect, or another doubt; inactive = no such curve, though single readings can be large; an effect the other way counts as inactive or inconclusive. Potency is the fitted concentration of half-maximal effect.
SMILES,ATXN2 expr inh,TGFb SMAD3 inh,Gal4-VP16 FLuc,RORgamma inh,HepG2 viability,ATXN viability
CCN(c1ccccc1)S(=O)(=O)c1ccc(C(=O)Nc2nnc(-c3ccco3)o2)cc1,/,?,-7%,0.1µM*,-10%,i
CCN(c1ccccc1)S(=O)(=O)c1ccc(C(=O)Nc2nnc(C3CC3)o2)cc1,-26%[11.3 µM],-9%,0.56µM*,0.25µM*,-16%,i
O=C(N/N=C\c1cccs1)c1sccc1-n1cccc1,15%,-7%,?,1.3µM*,-25%,i
COc1ccc(OCc2cccc(C(=O)Nn3cc([N+](=O)[O-])cn3)c2)cc1,1µM*,-19%,-29%,?,-3%,i
Cc1cc(C(=O)COc2ccccc2C(N)=O)c(C)n1CC1CCCO1 (stereo not drawn),-4%,-5%,10µM*,-34%,6%,i
CCOC(=O)c1nnsc1Nc1ccc(C)c(C)c1,-7%,0%,-19%[10 µM],0.71µM*,-10%,i
N/C(Cn1nnc(-c2ccccc2)n1)=N\O,5%,24%,-1%,-28%,0%,i
O=C(N/N=C/c1cc(Br)c(Br)o1)c1ccc2c(c1)OCCO2,-13%,2%,-3%,7%,14%,?
O=C(CSc1nnc(CNc2ccc(Cl)cc2)o1)Nc1nc2ccccc2s1,3%,-4%,?,14µM*,-24%,i
COc1ccc2[nH]c(C)c(CCNC(=S)Nc3cc(C)ccc3C)c2c1,-10%,-11%,?,5µM*,-29%,i
OC(c1cc(C(F)(F)F)nc2c(C(F)(F)F)cccc12)C1CCCCN1 (stereo not drawn),?,?,-6%,-29%,-97%,/
Cc1cc(C)c(NC(=O)Cn2c(=O)n(-c3cccc(C(F)(F)F)c3)c(=O)c3c(C)c(C)sc32)c(C)c1,2%,-12%,/,/,-1%,i
COc1ccc2c(c1)Cc1sc(NC(=O)c3ccco3)nc1-2,105%,?,?,-27%,-19%,i
Cc1cccc2sc(NNC(=O)c3ccc(S(=O)(=O)N4CCCC(C)C4)cc3)nc12 (stereo not drawn),?,13µM*,3.2µM*,3.5µM*,-61%,i
COc1cc(C(=O)Nc2ccc(NC(=O)c3cccc(Cl)c3)nc2)cc(OC)c1OC,-36%,0%,19%,13%,-4%,i
CCCCCC(=O)NC(=S)Nc1ccc(Cl)cn1,/,?,7.9µM*,7.1µM*,-13%,/
Cc1cccc(-c2nc3scc(CCNS(=O)(=O)c4ccc(Oc5ccccc5)cc4)n3n2)c1,/,0%,/,/,-54%,/
COc1ccccc1-n1c(CNC(=O)c2cccs2)n[nH]c1=S,-29%,-6%,4%,-23%,-2%,i
NC(=S)N/N=C1\CC(n2nnnc2-c2ccccc2Cl)C2COC1O2 (stereo not drawn),6%,?,?,11µM*,0%,i
Cc1sc2nc(C(C)C)nc(SCC(=O)N3CCN(C(=O)c4ccco4)CC3)c2c1C,32µM*,-50%,8%,-6%,-13%,/
O=C1CSC2(C(=O)N(Cc3cccc(C(F)(F)F)c3)c3ccccc32)N1c1ccc(F)c(F)c1 (stereo not drawn),-36%,?,/,/,-23%,i
CC(=O)/C(=N\Nc1ccccc1)Sc1nnc(-c2ccccc2)n1-c1ccccc1,-5%,5%,?,10µM*,1%,i
CC(C)(C)n1ncc2c(=O)n(Cc3ccc([S+](=O)([O-])N4CCOCC4)cc3)cnc21,/,0%,/,/,-15%,/
COCCN(C(=O)COC(=O)CCCc1c[nH]c2ccccc12)c1c(N)n(Cc2ccccc2)c(=O)[nH]c1=O,15%,-1%,/,/,0%,i
CN(c1ccccc1)c1nc(C#N)nc(N2CCOCC2)n1,/,-3%,/,/,-24%,/
SMILES,ATXN2 expr inh,TGFb SMAD3 inh,Gal4-VP16 FLuc,RORgamma inh,HepG2 viability,ATXN viability
COc1cccc(Nc2nc3ccc(OC)cc3s2)c1,/,-5%,?,11µM*,9%,i
COc1ccccc1C(=O)OCc1cc(=O)n2nc(C(C)C)sc2n1,10%,?,/,/,2%,i
COc1ccccc1Cc1c(-c2ccccc2)nc2cc(C)c(Br)c(C)n12,39%,/,/,/,/,i
C[C@H]1O[C@@H](n2cnc3c(N)ncnc32)C[C@@H]1OP(=O)(O)OP(=O)(O)OP(=O)(O)O,/,/,4%,-15%,/,/
COc1ccccc1N(C)c1cc2c(c3c1ccn3C)C1CCC2O1 (stereo not drawn),-35%,16µM*,/,/,-48%,?
COc1ccc(NC(=O)c2ccc3nccnc3c2)cc1,19%,9%,-23%,3%,-8%,i
COc1ccccc1C1CN(Cc2ccc(Sc3nncn3C)o2)Cc2ccccc2O1 (stereo not drawn),/,/,/,/,/,i
O=C(N/N=C/c1ccc2c(c1)OCO2)c1cccs1,34%,-1%,-12%,-15%,-27%,i
O=C(CS(=O)(=O)c1nc(-c2ccc(Cl)cc2)cn1-c1ccccc1)Nc1cccc(Cl)c1,-29%,10µM*,/,/,-33%,?
Cc1ccc2c(CNCc3cccs3)c(C(=O)O)n(Cc3ccc(F)cc3)c2c1,-20%,?,/,/,-50%,?
Cc1csc(/C(=N\O)c2csc(C)n2)n1,-2%,1%,4.5µM*,2.8µM*,-9%,i
CCc1ccc(NC(=S)Nc2cccc3cnccc23)cc1,-15%,0%,?,11µM*,4%,i
c1ccc(CNc2nc(-c3cccnc3)nc3ccccc23)cc1,/,-8%,8%,22%,-40%,i
CC(=O)N1CCN(C(=S)c2ccc(N(C)C)cc2)CC1,2%,-16%,9%,-18%,-52%,i
Cc1cccc(C(=O)N/N=C/c2coc3ccccc3c2=O)c1,-4%,-4%,-23%,-24%,-7%,i
CCOc1ccc(N2CC(NC(=O)c3cc4ccccc4o3)CC2=O)cc1 (stereo not drawn),/,25%,/,/,6%,/
CCCOc1cccc(C(=O)NC(=S)Nc2ccccc2)c1,61%,-12%,?,8.9µM*,2%,i
Cc1snc(SCC(=O)N/N=C(\N)COc2cccc(C(F)(F)F)c2)c1C#N,-4%,26%,6.3µM*,5µM*,-8%,i
CC(CCN1CCN(CCO)CC1)c1ccccc1 (stereo not drawn),/,-1%,3%,2.8µM*,3%,i
COc1ccc2cc(C(=O)N3CCCC(Nc4ccc(F)cc4)C3)n(C)c2c1 (stereo not drawn),-6%,0%,0%,19%,-21%,i
Cc1ccc(-c2nc(-c3ccccn3)no2)cc1,2µM*,-1%,2µM*,0.89µM*,13µM*,i
Clc1ccc(CNc2nc(CN3CCOCC3)nc3scc(-c4ccccc4)c23)cc1,-21%,?,8.9µM*,11µM*,-29%,?
Cc1c(CCC(=O)N2CCC(C(=O)O)(c3ccccc3)CC2)c(=O)oc2cc3oc4c(c3cc12)CCCC4,?,?,?,1.1µM*,6%,i
